From PubChem BioAssay AID590 (National Center for Advancing Translational Sciences (NCATS), 2007) come the findings set out here.

Each structure is given as a SMILES string. Out of some 59,000 compounds screened, about 6,500 (11%) were called active. Inconclusive results (about 15%) are left out. Rule as the data show it: active = max dye-equivalent concentration above about 10 nM; inconclusive = mostly about 1.1 nM to 9.6 nM; inactive = weaker than that. Shown is part of a subset that was picked to be rich in actives. Where a structure was tested more than once in an assay, its records may differ in their call.

The assay is described as follows: qHTS Assay for Spectroscopic Profiling in A350 Spectral Region. Conditions: Compound autofluorescence, 340/450 nm, Alexa 350 dye-equivalents; stronger effect = higher value. From the text:
NIH Molecular Libraries Screening Centers Network [MLSCN]
NIH Chemical Genomics Center [NCGC]
Occasionally, the artifactual effect may originate from the compounds own spectral or other biophysical properties which generally tend to track its assay concentration. Pre-screening/profiling the library with respect to the compounds spectral properties should help one exclude false positives early on. While the most informative fluorescent profiling data set is obtained by performing a full excitation and emission scan of each well by using a monochromator-based plate reader, such an approach is practical only on a very limited scale as scanning each well requires long time. An alternative approach, applied here, is to perform plate reader scans using selected excitation and emission wavelength pairs to generate a multidimensional relational database that correlates compound concentration and the respective relative fluorescence intensity at a given wavelength set. A standard curve of Alexa 350 (A 350) present on each plate as six-point concentration series, was used to compute a normalized fluorescence response, termed dye-equivalent concentration, for each compound at each concentration.
NCGC Assay Protocol Summary:
100 mM Tris buffer, pH 8.0
The wells in columns 1 through 4 of a Kalypsys polypropylene 1536-well compound plate were filled with standard solutions of fluorophore corresponding to the spectral region of interest. Solutions of A 350 were placed in the following wells: I1, J1: 3 mM, I2, J2: 300 uM, I3, J3: 30 uM, I4, J4: zero (DMSO), K1, L1: 3 uM, K2, L2: […], K3, L3: 300 nM, K4, L4: zero (DMSO).
Six uL of buffer were dispensed to 1536-well Greiner black plates. Compounds and dye standards (23 nL) were transferred via Kalypsys PinTool. The plates were incubated for 15 min at room temperature, and then read on ViewLux (Perkin-Elmer) High-throughput CCD imager using 340 nm and 450 nm excitation and emission filter set.
Keywords: NIH Roadmap, MLSCN, MLI, MLSMR, qHTS, NCGC, A350, A-350, Fluorescent Profiling.
For the compound `C/C(CCc1c[nH]c2ccccc12)=N\O`, the max dye-equivalent concentration was 16 nM (active).
Still for that read-out and setting: the value for `CC(=O)c1c(O)c(C)c(O)c(Cc2c(O)c3c(c(C(=O)/C=C\c4ccccc4)c2O)OC(C)(C)C=C3)c1O` was “inactive”; that for `Cc1ccc(Cn2nnnc2CN2CCC(n3nnc4ccccc43)CC2)cc1` was “inactive”.
On the same count and under the same terms, the value for `O=C(Nc1cccc(F)c1)N1CC[C@@]2(CCCN(C(=O)Oc3ccccc3)C2)C1` was “inactive”; that for `COC(=O)COc1cc(C)cc2oc(=O)c3c(c12)CCCC3` was “inactive”; that for `C[C@@]12CC[C@H](O)C[C@@H]1CC[C@@H]1[C@@H]2CC[C@@]2(C)[C@@H](C3=CC(=O)OC3)[C@H](O)C[C@]12O` was “inactive”.
The same measure, in the same setting: for `CC[C@@](O)(C(=O)O)c1cc2n(c(=O)c1CO)Cc1cc3ccccc3nc1-2` the value was 920 nM (active); for `Cc1ccc(S(=O)(=O)O[C@H]2CN3CCC2CC3)cc1`, “inactive”.
`Cc1cccc(-n2c(C)nc3cc(C(=O)N4CCC5(CC4)OCCO5)ccc32)c1`: the max dye-equivalent concentration result is “inactive”.
With `C[C@H]1CC[C@@]2(NC1)O[C@@H]1C[C@H]3[C@@H]4CC=C5C[C@@H](O)CC[C@]5(C)[C@@H]4CC[C@]3(C)[C@@H]1[C@@H]2C`, the max dye-equivalent concentration entry is “inactive”.
Still for that read-out and setting: for `O=C(O)C(=O)Cc1ccc2c(c1)OCO2` the value was “inactive”; for `CC[C@]1(O)C(=O)OCc2c1cc1n(c2=O)Cc2cc3ccccc3nc2-1`, 2600 nM (active).
The same measure, in the same setting: for `CN1CCN(C(=O)O[C@@H]2c3nccnc3C(=O)N2c2ccc(Cl)cn2)CC1` the value was “inactive”; for `CC(C)(O)[C@H]1[C@H]2OC(=O)[C@@H]1[C@]1(O)C[C@H]3O[C@]34C(=O)O[C@H]2[C@]14C`, “inactive”; for `NC[C@H](O)c1ccc(O)cc1`, “inactive”.
Regarding `CCN1c2nc3c(C)cccn3c(=O)c2CC2(C(=O)N(C)C(=O)N(C)C2=O)C1C` (stereo unspecified), the max dye-equivalent concentration is 38 nM (active).
In the case of `CN1[C@@H]2CC[C@H]1CC(OC(=O)c1cc(Cl)cc(Cl)c1)C2` (stereo partly specified), the max dye-equivalent concentration entry is “inactive”.
Turning to `c1ccc2c(c1)[I+]c1ccccc1-2`, the max dye-equivalent concentration entry is “inactive”.
Still for that read-out and setting: the value for `N[C@@H](Cc1c[nH]c2ccccc12)c1nnc(SCc2c(F)cccc2Cl)o1` was “inactive”; that for `CCN(CC)CCn1ncc2c(N)ncnc21` was “inactive”; that for `CCN1C[C@]2(C)CC[C@H](O)[C@@]34[C@@H]5CC6[C@@H](OC)C[C@@](O)([C@@H]5[C@@H]6O)[C@H](C[C@@H]23)[C@H]14` was “inactive”.
Still for that read-out and setting: the value for `CC(C)(O)/C=C\C(=O)[C@](C)(O)[C@H]1[C@H](O)C[C@]2(C)[C@@H]3CC=C4[C@@H](C=C(O)C(=O)C4(C)C)[C@]3(C)C(=O)C[C@@]12C` was “inactive”.
Still for that read-out and setting: the value for `CC1=CC(=O)C2=C(C)C[C@H](O)[C@@H]3[C@@H](OC(=O)[C@H]3C)[C@H]12` was “inactive”.
Consider `C[C@]12CC[C@H](O)C[C@@H]1CC[C@H]1[C@H]2CC[C@]2(C)C(=O)CC[C@@H]12`, for which the max dye-equivalent concentration was 64 nM (active) and the outcome was inactive.
For the compound `O=C(c1cc2nc(-c3ccccc3)cc(-c3ccccc3)n2n1)N1CCC2(CC1)OCCO2`, the max dye-equivalent concentration was 48 nM (active).
Consider `CC(C)CCC1(CCN)C(=O)NC(=O)NC1=O`, for which the max dye-equivalent concentration entry was “inactive”.
Still for that read-out and setting: the value for `c1ccc(CN2CC[C@@]3(CCCNC3)C2)cc1` was 13 nM (active); that for `NCCc1ccc(S(=O)(=O)F)cc1` was “inactive”.
As for `c1csc(CN2CC3(CCNCC3)C2)n1`, the max dye-equivalent concentration result was “inactive”.
The same measure, in the same setting: the value for `NC(=O)c1ccc(OC[C@H](O)CN2CC=C(c3ccc(F)cc3)CC2)cc1` was “inactive”.
Still for that read-out and setting: for `CCOC(=O)c1c(N)n(Cc2ccccc2)c2nc3ccccc3nc12` the value was 1500 nM (active); for `COc1cc(C[C@H](C)N)c(OC)cc1I`, “inactive”.
On the same count and under the same terms, for `CS(=N)(=O)CC[C@H](N)P(=O)(O)O` (stereo partly specified) the value was “inactive”.
`C[C@@]12CC[C@H]3[C@@H](CC[C@]4(O)C[C@H](O)CC[C@@]34C=O)[C@]1(O)CC[C@@H]2C1=CC(=O)OC1`: the max dye-equivalent concentration entry was “inactive”.
As to `CC[N+]1(C)CCCC(OC(=O)C(O)(c2ccccc2)c2ccccc2)C1` (stereo unspecified), the max dye-equivalent concentration result was “inactive”.
Same read-out and setting: for `NCC[Se][Se]CCN` the value was “inactive”.
For `CCCCCCN=C(CC)c1c(O)n(CCCC)c(=O)[nH]c1=O`, the max dye-equivalent concentration result is “inactive”.
Still for that read-out and setting: the value for `C[C@H](Br)C(=O)N[C@H](CO)C(=O)O` was “inactive”; that for `NCCc1c[nH]c2ccc(O)cc12` was “inactive”.
Same read-out and setting: for `C[C@]12CC[C@H](O)CC1=CC[C@@H]1[C@H]2CC[C@]2(C)C(=O)CC[C@H]12` the value was “inactive”.
Same read-out and setting: the value for `C[N+]1(C)C2CC(OC(=O)C(CO)c3ccccc3)CC1[C@@H]1O[C@H]21` (stereo partly specified) was “inactive”.
Consider `N[C@H](C(=O)O)c1cc(=O)[nH]o1`, for which the max dye-equivalent concentration result is “inactive”.
`CC(=O)O[C@H]1CC[C@@]2(C)[C@@H](CC[C@H]3[C@H]2CC(=O)[C@]2(C)[C@@H]3C[C@@H](N3CC3)[C@H]2C(C)=O)C1`: the max dye-equivalent concentration entry is “inactive”.
The same measure, in the same setting: the value for `O=C1C2CCN(CC2)C1(CO)CO` was “inactive”; that for `O=C(c1cc(-c2ccncc2)nc2ccccc12)N1CCC2(CC1)OCCO2` was “inactive”.
For `C=CCN1C(=O)C2(C(C(=O)OCC)=C(N)Oc3c2c(=O)oc2ccccc32)c2ccccc21` (stereo unspecified), the max dye-equivalent concentration result is “inactive”.
With `c1csc(CN2CCCC3(CCNCC3)C2)n1`, the max dye-equivalent concentration result was “inactive”.
The same measure, in the same setting: the value for `CSC1=NP(=S)(SC)N(C)c2nc3n(c21)CCC3` (stereo unspecified) was 26 nM (active); that for `CCOC(=O)c1c(-c2ccccc2)oc2ccc(OC(=O)N(C)C)cc12` was 53 nM (active).
`c1ccc(N2CC[C@@]3(CCCNC3)C2)nc1`: the max dye-equivalent concentration result was “inactive”.
